Among the data in PubChem BioAssay AID463173 (ICCB-Longwood Screening Facility, Harvard Medical School, 2010) are survival values, retold here.

Hit rate of the full screen: of about 52,000 compounds, about 1,700 (3.3%) were called active. The entries come from a sample that favours actives as a whole. A number with no mark means an inactive call. Cut-off read from the data, not from the text of the source: active = survival mostly below about 52% (no sharp cut-off); inactive = mostly above about 56%.

The test system of the assay is Wild type. The assay is described as follows: growth inhibition of S. aureus wild type versus tarO mutant, primary screen, teichoic acid synthesis inhibitors, RN4220, OD600 (AID 463173). The conditions noted are these: S. aureus RN4220 wild type/DeltatarO growth, OD600, 18 h, hits give low values, screened at 18.75 µg/mL (by protocol).
With `COc1ccc(C(=O)c2oc3ccccc3c2NC(=O)c2cc(=O)c3ccc(C)cc3o2)cc1Cl`, the survival was 87%. Under `CCN(CC)C(=O)c1cc(-c2ccc(Cl)cc2)on1` stands 51%; under `CC(C)c1ccc(NC(=O)Cc2ccc(NC(=O)N3CCCCc4ccccc43)cc2)cc1`, 110%; under `CCCCCS(=O)(=O)c1oc(-c2cccs2)nc1S(=O)(=O)c1ccc(C)cc1`, 11% (active).

For `Cc1oc(-c2cccc(Cl)c2)nc1CSCC(=O)NCc1ccccc1Cl`, the survival is -1% (active). Next, `COCCNC(=S)N1CCC(c2nc(-c3ccc(N(C)C)cc3)no2)CC1`: 107%.

Take `Cc1ccc(C)c(NC(=O)CCOc2ccccc2)c1`: the survival is 94%. Take `CCc1ccc(N2C(=O)CSC23C(=O)N(Cc2ccc(C)cc2)c2ccccc23)cc1` (configuration not stated): the survival is 66%.

Consider `COc1ccc(C2C(=O)N(C3CCCCCC3)CC(=O)N2Cc2ccc(C)cc2)cc1` (configuration not stated), for which the survival is 75%. Under `CCOC(=O)CNc1ncnc2c1nnn2C` stands 22%.

`Cc1ccccc1CSCc1ccc(C(=O)NCCc2ccccc2)o1`: the survival is 77%. As to `Cc1cc(NCCN(C)C)c2ccccc2n1`, the survival was 106%. For the compound `CCOC(=O)N1CCN(Cc2nc3cc(NC(=O)c4ccc(OC)cc4)ccc3n2C(C)C)CC1`, the survival is 89%.

`CCc1ccccc1NC(=O)[C@@H](c1ccccc1)N1Cc2ccccc2C1=O`: the survival was 22%. Under `COc1cccc(-c2ncnn2-c2sc3c(c2C#N)CCCCC3)c1OC` stands 72%; under `COc1cccc(N2CC(NC(=O)C(c3ccccc3)c3ccccc3)CC2=O)c1` (configuration not stated), 65%. Under `COCCNC(=O)c1cnn(-c2cccc(C)c2)c1-n1cccc1` stands 99%.

Take `Cc1ccc(NC(=O)N2CC3CCCN3c3ccccc32)c(C)c1` (configuration not stated): the survival was 117%.

Turning to `CNC(=O)c1c(NC(=O)c2ccc(S(=O)(=O)N3CCCCC3)cc2)sc2c1CCC2`, the survival is -2% (active).

Regarding `COc1cccc(C(=O)N2CC(C)OC(C)C2)c1` (configuration not stated), the survival is 107%. For the compound `Cc1cc(NC(=O)c2cccnc2)cc(-c2nc3cc(Cl)ccc3o2)c1O`, the survival is 157%. Consider `COc1ccc(C)cc1NC(c1nnc(-c2ccccc2)o1)c1ccc(F)cc1Cl` (configuration not stated), for which the survival is 3% (active). Next, `CCCCC(=O)OCc1cc(=O)n2nc(C3CC3)sc2n1`: 135%. Under `Cc1ccc(C(C)C)c(OCC(=O)Nc2ccc(-c3nc4ncccc4o3)cc2C)c1` stands 69%; under `Cc1cccc(NC(=O)c2c(NC(=O)c3cccs3)sc3c2CCC(C)C3)c1` (configuration not stated), 75%. Next, `COc1ccc(-n2c(C)nc3c(cnn3-c3ccc(C)c(C)c3)c2=O)cc1Cl`: 118%; `CN(Cc1ccccc1)C(C(=O)NC1CCCCC1)c1ccc(Cl)cc1` (configuration not stated): 74%. With `O=C1C2=C(Nc3ccccc3SC2c2ccccc2C(F)(F)F)c2ccccc21` (configuration not stated), the survival was 11% (active). Under `CCc1ccc(NC(=O)c2ccc(F)c(S(=O)(=O)NC3CCCCCC3)c2)cc1` stands -4% (active); under `O=C(Nc1nc2ccccc2n1CCOc1ccccc1Cl)c1ccccc1`, 36%; under `Cc1c(Cl)cccc1NC(=O)Cn1cnc2nc3c(cc2c1=O)CCCC3`, 131%.

Turning to `Cc1ccc(OCCn2c(CNc3ccccc3C)nc3ccccc32)cc1`, the survival is 57%.

For `C=CCn1c(C(=O)OCC)cc2oc(C)cc21`, the survival was 111%. Next, `Cc1ccc(Cl)cc1NC(=O)c1ccc(NC(=O)N2CCSc3ncccc32)cc1`: 71%. On to `O=C(CCn1ccc2cc(S(=O)(=O)N3CCCC3)ccc21)NCc1ccccc1Cl`, for which the survival was 14% (active). Consider `N#C/C(=C\c1ccc(-c2ccccc2C(=O)O)o1)c1nc2ccccc2[nH]1`, for which the survival is 84%.

On to `COc1ccc(C2c3c(n(C)c4ccccc34)C(=O)N2CC(=O)Nc2cccc(F)c2)cc1` (configuration not stated), for which the survival is 85%. Under `Cc1cc(NS(=O)(=O)c2ccc3nc(-c4ccccc4)[nH]c3c2)ccc1Br` stands -4% (active); under `COc1cc(-c2nnn(CC(=O)Nc3ccc(OC(F)(F)F)cc3)n2)cc(OC)c1OC`, 92%; under `Cc1ccn2cc(CNC(=O)c3cccc(C(F)(F)F)c3)nc2c1`, 86%. Next, `COc1cc(C(=O)Nc2ccc(OCc3cc(=O)n4ccc(C)cc4n3)cc2)cc(OC)c1OC`: 0% (active); `Cc1ccc(-c2cc3ncc(C(=O)c4cc(Cl)c(C)cc4O)cn3n2)cc1`: 91%; `CCC(=O)N1CCc2cc(S(=O)(=O)NC(C(=O)NCCc3ccccc3)C(C)C)ccc21` (configuration not stated): 83%. Regarding `O=C(NCC12CC3CC(CC(C3)C1)C2)c1cc2nc(-c3ccc(Cl)cc3)cc(C(F)(F)F)n2n1`, the survival is 60%. With `COc1cc(C2CC(=O)N(Cc3cccc(F)c3)c3ccccc3S2)cc(OC)c1OC` (configuration not stated), the survival is 83%. Under `Cc1ccc(CN2CCC(CNC(=O)c3cnn(-c4ccccc4)c3C3CCN(C(=O)OC(C)(C)C)CC3)CC2)cc1` stands 73%. Consider `CNC(=O)c1ccc2c(c1)N=C(C)c1cc(C)ccc1S2`, for which the survival is 80%. With `Fc1cccc(-c2nnn3c2nc(NC2CCCCC2)c2ccccc23)c1`, the survival was 85%. Next, `COc1cc2[nH]c(=O)n(CCCC(=O)NCc3ccc(Cl)cc3)c(=O)c2cc1OC`: 90%. Under `CCOC(=O)/C(C#N)=C(\O)c1ccccc1` stands 104%; under `Cc1ccc(-c2nnn(CC(=O)N(Cc3ccccc3)C(C(=O)NC3CCCC3)c3ccco3)n2)cc1` (configuration not stated), 99%; under `Cc1ccc(C(=O)NCC(c2ccc3c(c2)OCO3)N2CCN(c3ccc(F)cc3)CC2)cc1` (configuration not stated), 68%. Next, `Clc1ccccc1CSc1nnc(C2CCNCC2)o1`: 95%. As for `COC(=O)c1ccn(-c2nc(-c3ccc(Cl)cc3)cc(C(F)(F)F)n2)n1`, the survival was 9% (active). Under `Cc1cccc(Cc2c(C)nc3nc(SCc4ccccc4Cl)nn3c2C)c1` stands -5% (active). Next, `Cc1cccc(N2CCN(S(=O)(=O)c3ccc(F)c(C(=O)Nc4ccc(C(C)C)cc4)c3)CC2)c1C`: 75%; `CC(C)NC(=O)/C=C/c1ccc2c(c1)OCO2`: 110%; `COc1cccc(-n2c(=O)c3cc(OC)c(OC)cc3n(CC(=O)Nc3ccc(F)cc3)c2=O)c1`: 73%. Consider `Cc1cc(S(=O)(=O)N(C)CCc2ccccc2)ccc1-n1cnnn1`, for which the survival is 99%. Under `O=C(COc1ccccc1)NCc1ccc2c(c1)CCN2C(=O)c1ccc(Cl)cc1` stands 82%; under `CCOc1ccc(NC(=O)Cn2cc(C(=O)c3ccc(C)c(C)c3)c(=O)c3cc(F)ccc32)cc1`, 89%; under `Cc1ccc(Cl)cc1N1CCN(CCCNC(=O)Cn2ncc3c([nH]c4ccccc43)c2=O)CC1`, 99%. Next, `Cc1ccc(NC(=O)c2nc(S(=O)(=O)Cc3cccc(C)c3)ncc2Cl)cc1`: -1% (active); `CCOc1ccccc1CN1CCc2nc(N3CCN(c4ccccc4F)CC3)ncc2C1`: -6% (active); `Cc1cccc(N2CCN(C(=O)c3cn(CC(C)C)c(=O)c4c3c3ccccc3n4C)CC2)c1C`: 89%. Next, `O=C(Nc1ccc(NC(=O)C2CC23CCC3)cc1)C1CC12CCC2` (configuration not stated): 118%. For the compound `CCn1c(C(=O)NCc2ccccc2Br)cc2oc3ccccc3c21`, the survival was 36%. Under `Cn1cc(-c2cc3n(n2)CCC(=O)N3CCCC(=O)Nc2ccccc2Cl)c2ccccc21` stands -6% (active); under `CCCCSc1nnc2n(-c3cccc(C)c3)c(=O)c3c4c(sc3n12)CCCC4`, -1% (active); under `COc1ccc(NC(=O)CSc2nc(-c3ccc(OC)cc3)cc(=O)[nH]2)cc1`, 148%. Under `COc1ccccc1CNC(=O)CCC1N=C2c3ccccc3N=C(SCc3ccc(C)cc3)N2C1=O` (configuration not stated) stands 118%; under `COc1ccc(C2C=C(c3ccc(Br)cc3)Nc3nnnn32)c(OC)c1` (configuration not stated), 66%; under `O=C(Nc1ccc(F)cc1)Nc1ccc2snnc2c1`, 45%.

On to `COc1ccc(-c2nc(C)c(CCNS(=O)(=O)c3cc(Cl)ccc3Cl)s2)cc1`, for which the survival is 87%. Next, `COC(=O)c1sccc1S(=O)(=O)N(CC(=O)Nc1ccc(C)c(F)c1)c1ccc(C)c(C)c1`: -1% (active); `COc1cc(OC)c(NC(=O)c2cn(C3CCCC3)c(=O)c3c2c2ccccc2n3C)cc1Cl`: 80%. As to `CCCCN1CC(c2nc3ccccc3n2CCCCOc2cc(C)cc(C)c2)CC1=O` (configuration not stated), the survival is 14% (active). Under `Cc1ccc(C)c(CN2C(=O)C(O)(c3c[nH]c4ccccc34)c3ccccc32)c1` (configuration not stated) stands 116%; under `O=C(Oc1ccccc1-c1nc(-c2ccccc2)no1)c1ccccc1`, 100%; under `N#Cc1ccc(N2CCCCC2)cc1`, 119%. Next, `CCn1cc(C(=O)Nc2cccc(Cl)c2)c2cc(OC)c(OC)cc2c1=O`: 76%. Next, `CCCC(C)C(=O)Nc1nnc(C(F)(F)F)s1` (configuration not stated): 100%.

As to `Cc1cc(C)n2nc(CNS(=O)(=O)c3ccc(F)cc3)nc2n1`, the survival is 88%. Under `O=c1c2ccccc2n(Cc2cccc(Cl)c2)c(=O)n1CCc1ccccc1` stands 39% (active). Under `COc1ccc(C2CC(=O)c3cc(-c4nc(-c5cccc([N+](=O)[O-])c5)cs4)c(=O)n(-c4cc(C)cc(C)c4)c3C2)cc1` (configuration not stated) stands 80%. Next, `Cc1sc2ncn(CC(=O)Nc3cccc(C(F)(F)F)c3)c(=O)c2c1S(=O)(=O)N1CCN(C)CC1`: 75%. For the compound `Cc1ccc2nc(Nc3cccc(Cl)c3C)c(-n3nc(C)cc3C)nc2c1`, the survival is 131%.
